Data taken from PubChem BioAssay AID1159580 (chemical genetic matrix, 2015).
The campaign covered roughly 5,500 compounds. About 2,000 (36%) were called active. Not shown: some 18% with an inconclusive outcome. Rule as the data show it: active = normalized growth mostly below about 0.91 (no sharp cut-off); inconclusive = no clear call, values can overlap the other calls; inactive = mostly above about 0.92. Some of the results follow.

Test: chemical genetic growth profiling, strain panel (AID 1159580);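 also: tested at 20 µM; growth read once vehicle control cultures reached saturation at 30 °C; 1 = growth at the plate median or of vehicle wells; lower values mean less growth of the strain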
Conditions: growth OD

Measured: normalized growth

C[C@@H]1CC2C3CCC4=CC(=O)C=C[C@]4(C)[C@@]3(F)[C@@H](O)C[C@]2(C)[C@@]1(O)C(=O)COP(=O)(O)O (stereo partly drawn)
inactive: S. cerevisiae deletion strains, locus YJR066W, strain TOR1, stronger effect = lower value 0.95 | S. cerevisiae deletion strains, locus YJR075W, strain HOC1, stronger effect = lower value 1.02 | S. cerevisiae deletion strains, locus YKL009W, strain mrt4, stronger effect = lower value 1 | S. cerevisiae deletion strains, locus YKL068W, stronger effect = lower value 1.01 | S. cerevisiae deletion strains, locus YKL085W, strain MDH1 (second series), stronger effect = lower value 1.05 | S. cerevisiae deletion strains, locus YKL085W, strain MDH1, stronger effect = lower value 1.05 | S. cerevisiae deletion strains, locus YKL160W, strain elf1, stronger effect = lower value 0.965 | S. cerevisiae deletion strains, locus YKR001C, strain vps1, stronger effect = lower value 0.997 | S. cerevisiae deletion strains, locus YKR026C, strain gcn3, stronger effect = lower value 0.966 | S. cerevisiae deletion strains, locus YKR091W, strain srl3, stronger effect = lower value 0.982 | S. cerevisiae deletion strains, locus YLL001W, strain dnm1, stronger effect = lower value 0.931 | S. cerevisiae deletion strains, locus YLL026W, stronger effect = lower value 0.986 | S. cerevisiae deletion strains, locus YLL041C, strain sdh2, stronger effect = lower value 0.97 | S. cerevisiae deletion strains, locus YLR027C, strain aat2, stronger effect = lower value 0.975 | S. cerevisiae deletion strains, locus YLR039C, strain RIC1, stronger effect = lower value 1.02 | S. cerevisiae deletion strains, locus YLR058C, strain SHM2, stronger effect = lower value 1.01 | S. cerevisiae deletion strains, locus YLR102C, strain apc9, stronger effect = lower value 0.993 | S. cerevisiae deletion strains, locus YLR113W, strain HOG1, stronger effect = lower value 0.977 | S. cerevisiae deletion strains, locus YLR221C, strain rsa3, stronger effect = lower value 1.01 | S. cerevisiae deletion strains, locus YLR258W, strain gsy2, stronger effect = lower value 1 | S. cerevisiae deletion strains, locus YLR262C, strain YPT6 (second series), stronger effect = lower value 0.959 | S. cerevisiae deletion strains, locus YLR262C, strain YPT6, stronger effect = lower value 1.01 | S. cerevisiae deletion strains, locus YLR268W, strain sec22, stronger effect = lower value 0.996 | S. cerevisiae deletion strains, locus YLR320W, strain mms22, stronger effect = lower value 1.01 | S. cerevisiae deletion strains, locus YLR330W, strain CHS5, stronger effect = lower value 1.01 | S. cerevisiae deletion strains, locus YLR342W, strain FKS1 (second series), stronger effect = lower value 1.01 | S. cerevisiae deletion strains, locus YLR342W, strain FKS1, stronger effect = lower value 0.959 | S. cerevisiae deletion strains, locus YLR357W, strain rsc2, stronger effect = lower value 0.957 | S. cerevisiae deletion strains, locus YLR370C, strain arc18, stronger effect = lower value 0.972 | S. cerevisiae deletion strains, locus YLR371W, strain rom2, stronger effect = lower value 0.994 | S. cerevisiae deletion strains, locus YLR384C, strain iki3, stronger effect = lower value 0.959 | S. cerevisiae deletion strains, locus YLR418C, strain cdc73, stronger effect = lower value 1.01 | S. cerevisiae deletion strains, locus YML016C, strain PPZ1, stronger effect = lower value 1 | S. cerevisiae deletion strains, locus YML032C, strain rad52, stronger effect = lower value 0.991 | S. cerevisiae deletion strains, locus YML120C, strain ndi1, stronger effect = lower value 0.97 | S. cerevisiae deletion strains, locus YML124C, strain tub3, stronger effect = lower value 0.993 | S. cerevisiae deletion strains, locus YMR058W, strain fet3, stronger effect = lower value 0.978 | S. cerevisiae deletion strains, locus YMR078C, strain ctf18, stronger effect = lower value 0.987 | S. cerevisiae deletion strains, locus YMR125W, strain sto1, stronger effect = lower value 0.933 | S. cerevisiae deletion strains, locus YMR129W, stronger effect = lower value 0.987 | S. cerevisiae deletion strains, locus YMR205C, strain PFK2, stronger effect = lower value 0.981 | S. cerevisiae deletion strains, locus YMR223W, strain ubp8, stronger effect = lower value 1.01 | S. cerevisiae deletion strains, locus YMR231W, strain pep5, stronger effect = lower value 0.957 | S. cerevisiae deletion strains, locus YMR263W, strain SAP30, stronger effect = lower value 1.01 | S. cerevisiae deletion strains, locus YMR307W, strain GAS1, stronger effect = lower value 1.09 | S. cerevisiae deletion strains, locus YNL067W, strain RPL9B, stronger effect = lower value 1.01 | S. cerevisiae deletion strains, locus YNL071W, strain lat1, stronger effect = lower value 0.985 | S. cerevisiae deletion strains, locus YNL153C, strain GIM3, stronger effect = lower value 0.998 | S. cerevisiae deletion strains, locus YNL183C, strain NPR1, stronger effect = lower value 0.955 | S. cerevisiae deletion strains, locus YNL209W, strain ssb2, stronger effect = lower value 0.986 | S. cerevisiae deletion strains, locus YNL233W, strain BNI4, stronger effect = lower value 1.02 | S. cerevisiae deletion strains, locus YNL248C, strain rpa49, stronger effect = lower value 0.987 | S. cerevisiae deletion strains, locus YNL250W, strain rad50, stronger effect = lower value 0.993 | S. cerevisiae deletion strains, locus YNL271C, strain bni1, stronger effect = lower value 1.01 | S. cerevisiae deletion strains, locus YNL298W, strain CLA4, stronger effect = lower value 1.02 | S. cerevisiae deletion strains, locus YNL307C, strain MCK1, stronger effect = lower value 0.995 | S. cerevisiae deletion strains, locus YNL322C, strain KRE1 (second series), stronger effect = lower value 0.963 | S. cerevisiae deletion strains, locus YNR049C, strain mso1, stronger effect = lower value 0.98 | S. cerevisiae deletion strains, locus YNR052C, strain pop2, stronger effect = lower value 1.02 | S. cerevisiae deletion strains, locus YOL006C, strain TOP1, stronger effect = lower value 1.01 | S. cerevisiae deletion strains, locus YOL012C, strain htz1 1.85 | S. cerevisiae deletion strains, locus YOL147C, strain pex11, stronger effect = lower value 1.01 | S. cerevisiae deletion strains, locus YOR001W, strain rrp6, stronger effect = lower value 0.946 | S. cerevisiae deletion strains, locus YOR061W, strain CKA2, stronger effect = lower value 1.01 | S. cerevisiae deletion strains, locus YOR069W, strain VPS5, stronger effect = lower value 1.01 | S. cerevisiae deletion strains, locus YOR070C, strain gyp1, stronger effect = lower value 0.99 | S. cerevisiae deletion strains, locus YOR080W, strain dia2, stronger effect = lower value 0.94 | S. cerevisiae deletion strains, locus YOR083W, strain WHI5, stronger effect = lower value 0.959 | S. cerevisiae deletion strains, locus YOR106W, strain vam3, stronger effect = lower value 0.928 | S. cerevisiae deletion strains, locus YOR136W, strain idh2, stronger effect = lower value 1 | S. cerevisiae deletion strains, locus YOR144C, strain elg1, stronger effect = lower value 0.997 | S. cerevisiae deletion strains, locus YOR184W, strain ser1, stronger effect = lower value 0.99 | S. cerevisiae deletion strains, locus YOR231W, strain MKK1, stronger effect = lower value 1.01 | S. cerevisiae deletion strains, locus YOR265W, strain rbl2, stronger effect = lower value 0.974 | S. cerevisiae deletion strains, locus YOR270C, strain vph1, stronger effect = lower value 1 | S. cerevisiae deletion strains, locus YOR290C, strain snf2, stronger effect = lower value 1.01 | S. cerevisiae deletion strains, locus YOR316C, strain cot1, stronger effect = lower value 1 | S. cerevisiae deletion strains, locus YPL051W, strain arl3, stronger effect = lower value 1.01 | S. cerevisiae deletion strains, locus YPL078C, strain atp4, stronger effect = lower value 0.935 | S. cerevisiae deletion strains, locus YPL106C, strain sse1, stronger effect = lower value 0.966 | S. cerevisiae deletion strains, locus YPL240C, strain hsp82, stronger effect = lower value 0.976 | S. cerevisiae deletion strains, locus YPL256C, strain CLN2, stronger effect = lower value 0.985 | S. cerevisiae deletion strains, locus YPR119W, strain clb2, stronger effect = lower value 0.993 | S. cerevisiae deletion strains, locus YPR141C, strain kar3, stronger effect = lower value 0.994 | S. cerevisiae deletion strains, locus YPR163C, strain tif3, stronger effect = lower value 0.995 | S. cerevisiae deletion strains, locus YPR167C, strain met16, stronger effect = lower value 0.997 | S. cerevisiae deletion strains, strain wtn01, stronger effect = lower value 1 | S. cerevisiae strains, strain wild type, stronger effect = lower value 1.01
